Source: PubChem BioAssay (EPA / NIEHS)
Values joined by “and” are separate entries in the source; they are usually repeats but may differ in a detail not shown here. Identical values can stand only once. A structure can be active in one record and inactive in another. Active and inactive are the calls of the source. The calls were made as follows: active = hit-call score of the fitted dose curve at least 0.9, where 1 is the maximum; inactive = score below 0.9.

Assays:
[1] = ATG_GLI_CIS: Attagene CIS-FACTORIAL HepG2 Assay for human Zinc Finger Protein GLI1 (AID 2282945); conditions: HepG2, Attagene cis-factorial reporter mRNA, GLI element; actives raise or lower the signal
How it was run: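 Bidirectional curve fits relative to DMSO, using reporter mRNA levels from RT-PCR plus capillary electrophoresis. Cells were HepG2 transiently carrying cis-regulated reporter constructs, harvested 24 h after dosing.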

[2] = target: Bile acid receptor (Homo sapiens) (UniProt Q96RI1); experiment: ATG_IR1_CIS: Attagene CIS-FACTORIAL HepG2 Assay for human Nuclear Receptor Subfamily 1 Group H Member 4 (NR1H4), IR1 submotif (AID 2282946); conditions: IR1 reporter transcription, actives raise or lower the signal
How it was run: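 HepG2 cells transiently transfected with multiplexed cis-element reporter units read endogenous transcription factor activity. After 24 h compound exposure, reporter mRNA was quantified by RT-PCR, fluorescent labelling, HpaI digestion and capillary electrophoresis; bidirectional fitting versus DMSO baseline.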

[3] = ATG_GRE_CIS: Attagene CIS-FACTORIAL HepG2 Assay for human Glucocorticoid Response Elements (GRE) (AID 2282947); conditions: HepG2 GRE cis-reporter, Attagene multiplex mRNA; actives raise or lower the signal
How it was run: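 Multiplexed cis-reporter mRNA induction, HepG2, 24 h post-dose. RT-PCR, FAM-labelled, HpaI-digested amplicons by CE. Bidirectional fit vs DMSO.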

[4] = ATG_ISRE_CIS: Attagene CIS-FACTORIAL HepG2 Assay for human Interferon Regulatory Factor 1 (IRF1) binding to an Interferon-Stimulated Response Element (ISRE) (AID 2282948); conditions: HepG2 ISRE cis-reporter (Attagene), mRNA transcription readout; actives raise or lower the signal
How it was run: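 Endogenous transcription factor activity read as reporter transcript abundance via RT-PCR and capillary electrophoresis. HepG2 cells transiently transfected, 24 h chemical exposure. Gain or loss fitted against DMSO baseline.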

[5] = ATG_M_32_CIS: Attagene CIS-FACTORIAL HepG2 Assay for M32 Transcription Factor (Internal Marker) (AID 2282949); conditions: HepG2 Attagene cis-factorial M32 reporter, mRNA; actives raise or lower the signal;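 also: background control marker of the multiplexed CIS panel rather than a real target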
How it was run: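 Using DMSO as baseline, bidirectional curve fits were applied to reporter mRNA signals. These came from transiently transfected HepG2 cells exposed for 24 h, with RNA analysed by RT-PCR, FAM primer extension, HpaI digestion and CE.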

[6] = ATG_M_06_CIS: Attagene CIS-FACTORIAL HepG2 Assay for M06 Transcription Factor (Internal Marker) (AID 2282950); conditions: HepG2 Attagene CIS-FACTORIAL M06 internal marker reporter; actives raise or lower the signal
How it was run: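 One of many multiplexed endpoints: HepG2 reporter mRNA after 24 h dosing, detected by RT-PCR and capillary electrophoresis fluorescence; gain or loss of signal analysed against DMSO.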

[7] = target: Hypoxia-inducible factor 1-alpha (Homo sapiens) (UniProt Q16665); experiment: ATG_HIF1a_CIS: Attagene CIS-FACTORIAL HepG2 Assay for human Hypoxia Inducible Factor 1 (HIF1A) (AID 2282951); conditions: HepG2 Attagene cis-factorial HIF1a reporter transcription; actives raise or lower the signal
How it was run: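 After 24 h chemical exposure of reporter-transfected HepG2 cells, reporter cDNA was PCR-amplified, labelled by 6-FAM primer extension (2 min 95 C, 20 s 68 C, 10 min 72 C), HpaI-cut (2 h, 37 C) and analysed by CE.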

[8] = target: Hepatocyte nuclear factor 6 (Homo sapiens) (UniProt Q9UBC0); experiment: ATG_HNF6_CIS: Attagene CIS-FACTORIAL HepG2 Assay for human Hepatocyte Nuclear Factor 6 (HNF6) (AID 2282952); conditions: HepG2 Attagene cis-factorial HNF6 reporter transcription; actives raise or lower the signal
How it was run: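 Using cis-element reporters in HepG2 liver cells, the assay tracks endogenous factor-driven transcription 24 h post-dosing. Signal comes from 6-FAM-labelled, HpaI-digested RT-PCR fragments, with gain or loss scored against DMSO.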

[9] = target: Heat shock factor protein 1 (Homo sapiens) (UniProt Q00613); experiment: ATG_HSE_CIS: Attagene CIS-FACTORIAL HepG2 Assay for human Heat Shock Transcription Factor 1 (HSE) (AID 2282953); conditions: HepG2 HSE cis-reporter, Attagene RNA transcription; actives raise or lower the signal
How it was run: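 Using HepG2 with transfected cis-driven reporter constructs, compound effects on endogenous factor activity are scored as reporter mRNA change at 24 h. Detection: RT-PCR, HpaI digestion, capillary electrophoresis; bidirectional fitting to DMSO.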

[10] = ATG_MRE_CIS: Attagene CIS-FACTORIAL HepG2 Assay for human Metal Responsive Element (MRE) (AID 2282954); conditions: HepG2 MRE cis-reporter transcription, Attagene multiplex; actives raise or lower the signal
How it was run: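 Multiplexed cis-reporter assay in human HepG2 liver cells, 24 h incubation with test chemical. Reporter transcripts measured by RT-PCR and capillary electrophoresis; values from bidirectional curve fitting versus DMSO.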

[11] = ATG_PBREM_CIS: Attagene CIS-FACTORIAL HepG2 Assay for human Phenobarbital-responsive Enhancer Module (PBREM) (AID 2282955); conditions: HepG2 PBREM cis-reporter, Attagene multiplexed transcription; actives raise or lower the signal
How it was run: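 Measures endogenous factor action on a phenobarbital-responsive enhancer module. HepG2 transiently carrying cis reporters, 24 h treatment, mRNA read-out by RT-PCR plus capillary electrophoresis.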

[12] = target: Paired box protein Pax-6 (Homo sapiens) (UniProt P26367); experiment: ATG_Pax6_CIS: Attagene CIS-FACTORIAL HepG2 Assay for human Paired Box 6 (PAX6) (AID 2282956); conditions: HepG2 CIS-FACTORIAL PAX6 reporter transcription, RNA readout; actives raise or lower the signal
How it was run: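 Read-out is reporter transcript level, measured by RT-PCR with fluorescent primer extension and capillary electrophoresis after 24 h dosing of transfected HepG2 cells. Activity in either direction fitted relative to DMSO control.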

[13] = ATG_PXRE_CIS: Attagene CIS-FACTORIAL HepG2 Assay for human Pregnane X Receptor Element (PXRE) (AID 2282957); conditions: HepG2 Attagene CIS-FACTORIAL PXRE reporter, mRNA; actives raise or lower the signal
How it was run: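 Using HepG2 transfected with multiple reporter transcription units, endogenous factor-driven transcription was scored as reporter mRNA after 24 h exposure.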

[14] = ATG_PPRE_CIS: Attagene CIS-FACTORIAL HepG2 Assay for human Peroxisome Proliferator-activated Response Element (PPRE) (AID 2282958); conditions: HepG2 PPRE cis-element reporter, Attagene transcription factor profiling; actives raise or lower the signal
How it was run: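 PPRE activity in HepG2: transient cis-reporter transfection, 24 h compound incubation, reporter mRNA by RT-PCR and CE fluorescence; gain/loss fitted against DMSO.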

[15] = ATG_RORE_CIS: Attagene CIS-FACTORIAL HepG2 Assay for human RAR-related Orphan Receptor Element (RORE) (AID 2282959); conditions: HepG2 Attagene cis-factorial RORE reporter, mRNA; actives raise or lower the signal
How it was run: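 A 24-hour exposure of transfected HepG2 hepatoma cells precedes RNA isolation and reporter RT-PCR. Labeled products are digested with HpaI and resolved by capillary electrophoresis, with gain or loss of signal scored relative to DMSO.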

[16] = ATG_Sox_CIS: Attagene CIS-FACTORIAL HepG2 Assay for human SRY-box transcription factor (SOX) (AID 2282960); conditions: HepG2 Attagene cis-factorial SOX reporter, mRNA; actives raise or lower the signal
How it was run: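 HepG2, cis reporter units, 24 h exposure. Reporter mRNA: RT-PCR → FAM labelling → HpaI → CE fluorescence. Bidirectional fit vs DMSO.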

[17] = target: Transcription factor Sp1 (Homo sapiens) (UniProt P08047); experiment: ATG_Sp1_CIS: Attagene CIS-FACTORIAL HepG2 Assay for human Specificity Protein 1 (Sp1) (AID 2282961); conditions: HepG2 Sp1 cis-reporter transcription, actives raise or lower the signal
How it was run: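 Liver-derived HepG2 cells, cis-element reporter library, 24 h treatment; RNA isolated, cDNA amplified with reporter-specific primers, FAM-labeled fragments sized on capillary analyzer. DMSO baseline, bidirectional curve fit.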

[18] = ATG_SREBP_CIS: Attagene CIS-FACTORIAL HepG2 Assay for human Sterol Regulatory Element Binding (SREBP) (AID 2282962); conditions: HepG2 Attagene cis-factorial SREBP reporter, mRNA; actives raise or lower the signal
How it was run: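 Endogenous SREBP activity read as cis-element-driven reporter transcript in transiently transfected HepG2, 24 h post-dosing; quantified via RT-PCR plus capillary electrophoresis of fluorescent fragments. Gain or loss of signal fitted relative to DMSO baseline.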

[19] = target: Signal transducer and activator of transcription 3 (Homo sapiens) (UniProt P40763); experiment: ATG_STAT3_CIS: Attagene CIS-FACTORIAL HepG2 Assay for human Signal Transducer and Activator of Transcription 3 (STAT3) (AID 2282963); conditions: HepG2, Attagene cis-factorial STAT3 reporter transcription; actives raise or lower the signal
How it was run: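 Cis-factorial format: endogenous transcription factors in HepG2 drive transfected reporter units. After 24 h treatment, reporter RNA was reverse-transcribed, amplified, FAM-labelled and HpaI-digested before CE analysis; activity scored in both directions against DMSO.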

[20] = ATG_TA_CIS: Attagene CIS-FACTORIAL HepG2 Assay for human TA Basal Promoter (AID 2282964); conditions: HepG2 Attagene CIS-factorial TA basal promoter reporter; actives raise or lower the signal
How it was run: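 Transient MRTU transfection of HepG2 preceded 24 h compound exposure. Reporter mRNA levels were then read by RT-PCR with capillary electrophoresis, and this background-control endpoint was fitted bidirectionally to DMSO.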

Measured: AC50

Chain of Heat shock factor protein 1 (Homo sapiens) (Q00613 whole entry, looked up): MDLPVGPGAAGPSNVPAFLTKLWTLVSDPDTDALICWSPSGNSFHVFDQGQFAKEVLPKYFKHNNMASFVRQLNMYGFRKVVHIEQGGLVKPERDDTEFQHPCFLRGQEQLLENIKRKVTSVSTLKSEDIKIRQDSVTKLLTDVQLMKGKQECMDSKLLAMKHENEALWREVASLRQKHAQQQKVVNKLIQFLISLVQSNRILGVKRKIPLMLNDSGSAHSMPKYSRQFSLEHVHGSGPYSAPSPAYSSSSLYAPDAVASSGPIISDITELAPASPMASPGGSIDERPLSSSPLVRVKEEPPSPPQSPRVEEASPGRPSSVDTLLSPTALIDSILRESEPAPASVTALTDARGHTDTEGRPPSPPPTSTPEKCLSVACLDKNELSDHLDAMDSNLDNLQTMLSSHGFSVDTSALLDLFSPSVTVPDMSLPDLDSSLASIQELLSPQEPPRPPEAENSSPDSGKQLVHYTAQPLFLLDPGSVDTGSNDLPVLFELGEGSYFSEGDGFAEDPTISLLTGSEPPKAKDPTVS
Chain of Transcription factor Sp1 (Homo sapiens) (P08047 whole entry, looked up, the tested form may be a part): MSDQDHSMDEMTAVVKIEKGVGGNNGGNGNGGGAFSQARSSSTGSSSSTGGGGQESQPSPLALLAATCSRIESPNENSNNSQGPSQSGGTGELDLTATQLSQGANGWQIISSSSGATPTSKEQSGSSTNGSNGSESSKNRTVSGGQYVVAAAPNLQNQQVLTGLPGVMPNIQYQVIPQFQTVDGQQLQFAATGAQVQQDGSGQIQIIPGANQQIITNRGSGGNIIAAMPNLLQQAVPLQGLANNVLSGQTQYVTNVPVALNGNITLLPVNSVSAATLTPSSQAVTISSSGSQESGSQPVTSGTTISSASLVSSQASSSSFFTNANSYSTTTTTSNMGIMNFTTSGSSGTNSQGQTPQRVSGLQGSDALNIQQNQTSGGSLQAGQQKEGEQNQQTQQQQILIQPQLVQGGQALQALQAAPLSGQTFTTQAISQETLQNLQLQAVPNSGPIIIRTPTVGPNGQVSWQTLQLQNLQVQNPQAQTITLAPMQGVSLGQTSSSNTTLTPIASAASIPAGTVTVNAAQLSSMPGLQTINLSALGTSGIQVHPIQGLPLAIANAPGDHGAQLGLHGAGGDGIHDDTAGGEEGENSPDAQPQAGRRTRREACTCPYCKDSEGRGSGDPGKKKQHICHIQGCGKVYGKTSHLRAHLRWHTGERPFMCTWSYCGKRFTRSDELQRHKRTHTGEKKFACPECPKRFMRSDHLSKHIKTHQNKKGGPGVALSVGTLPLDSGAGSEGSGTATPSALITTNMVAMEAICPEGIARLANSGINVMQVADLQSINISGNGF
Chain of Bile acid receptor (Homo sapiens) (Q96RI1 whole entry, looked up): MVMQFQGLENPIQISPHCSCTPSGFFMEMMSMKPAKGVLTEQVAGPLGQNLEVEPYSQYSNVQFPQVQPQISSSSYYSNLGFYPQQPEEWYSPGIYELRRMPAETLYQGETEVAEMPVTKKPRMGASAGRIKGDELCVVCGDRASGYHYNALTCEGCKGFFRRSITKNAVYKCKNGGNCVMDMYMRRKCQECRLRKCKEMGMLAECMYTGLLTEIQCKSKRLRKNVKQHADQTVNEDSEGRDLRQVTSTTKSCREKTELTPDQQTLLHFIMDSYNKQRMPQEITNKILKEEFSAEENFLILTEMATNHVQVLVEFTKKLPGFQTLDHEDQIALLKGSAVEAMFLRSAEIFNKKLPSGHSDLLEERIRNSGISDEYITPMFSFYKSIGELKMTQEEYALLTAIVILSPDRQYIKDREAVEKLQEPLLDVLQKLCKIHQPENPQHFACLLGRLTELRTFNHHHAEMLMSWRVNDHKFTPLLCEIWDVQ
Chain of Paired box protein Pax-6 (Homo sapiens) (P26367 whole entry, looked up): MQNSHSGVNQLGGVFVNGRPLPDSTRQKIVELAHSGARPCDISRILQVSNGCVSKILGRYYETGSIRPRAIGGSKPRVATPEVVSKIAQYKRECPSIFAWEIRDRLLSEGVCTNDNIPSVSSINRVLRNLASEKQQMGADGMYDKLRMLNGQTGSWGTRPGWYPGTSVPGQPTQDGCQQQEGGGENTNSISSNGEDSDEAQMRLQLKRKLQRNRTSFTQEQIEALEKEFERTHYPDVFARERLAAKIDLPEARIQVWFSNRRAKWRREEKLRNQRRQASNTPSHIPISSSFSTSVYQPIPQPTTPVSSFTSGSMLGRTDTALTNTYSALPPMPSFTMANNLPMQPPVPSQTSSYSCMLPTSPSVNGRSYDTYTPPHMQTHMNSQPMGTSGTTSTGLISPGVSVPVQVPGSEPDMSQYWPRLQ
Chain of Signal transducer and activator of transcription 3 (Homo sapiens) (P40763 whole entry, looked up): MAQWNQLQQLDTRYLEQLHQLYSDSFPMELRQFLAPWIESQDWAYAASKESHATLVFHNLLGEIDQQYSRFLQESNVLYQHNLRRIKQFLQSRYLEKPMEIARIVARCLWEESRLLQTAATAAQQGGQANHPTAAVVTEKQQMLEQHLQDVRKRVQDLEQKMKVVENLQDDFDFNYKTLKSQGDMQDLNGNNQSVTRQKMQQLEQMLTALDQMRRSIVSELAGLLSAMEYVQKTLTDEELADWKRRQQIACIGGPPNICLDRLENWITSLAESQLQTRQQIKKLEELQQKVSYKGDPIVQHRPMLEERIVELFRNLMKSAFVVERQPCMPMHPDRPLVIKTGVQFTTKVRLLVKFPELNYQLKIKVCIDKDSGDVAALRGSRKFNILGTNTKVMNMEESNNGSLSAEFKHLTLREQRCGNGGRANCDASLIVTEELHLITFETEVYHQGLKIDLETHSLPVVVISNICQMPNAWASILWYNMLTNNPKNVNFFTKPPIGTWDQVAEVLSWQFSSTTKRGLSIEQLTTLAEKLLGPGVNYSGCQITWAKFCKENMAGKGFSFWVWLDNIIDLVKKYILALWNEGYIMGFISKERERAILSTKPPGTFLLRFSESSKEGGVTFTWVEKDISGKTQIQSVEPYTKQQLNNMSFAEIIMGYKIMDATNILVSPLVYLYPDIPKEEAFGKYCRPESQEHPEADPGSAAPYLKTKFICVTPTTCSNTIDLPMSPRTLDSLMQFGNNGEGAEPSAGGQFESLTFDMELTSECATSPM
Chain of Hepatocyte nuclear factor 6 (Homo sapiens) (Q9UBC0 whole entry, looked up, the tested form may be a part): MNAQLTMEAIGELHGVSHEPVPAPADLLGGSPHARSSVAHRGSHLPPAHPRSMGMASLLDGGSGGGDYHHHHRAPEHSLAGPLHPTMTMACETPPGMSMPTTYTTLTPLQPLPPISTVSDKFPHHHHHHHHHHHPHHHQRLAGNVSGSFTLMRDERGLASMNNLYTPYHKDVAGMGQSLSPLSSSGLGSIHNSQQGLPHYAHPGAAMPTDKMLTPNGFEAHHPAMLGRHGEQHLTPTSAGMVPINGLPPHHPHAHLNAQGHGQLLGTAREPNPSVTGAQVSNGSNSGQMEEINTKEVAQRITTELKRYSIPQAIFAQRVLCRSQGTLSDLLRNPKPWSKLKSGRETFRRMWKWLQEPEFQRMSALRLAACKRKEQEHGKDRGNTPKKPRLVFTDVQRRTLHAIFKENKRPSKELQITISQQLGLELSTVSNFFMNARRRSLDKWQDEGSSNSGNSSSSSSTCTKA
Chain of Hypoxia-inducible factor 1-alpha (Homo sapiens) (Q16665 whole entry, looked up): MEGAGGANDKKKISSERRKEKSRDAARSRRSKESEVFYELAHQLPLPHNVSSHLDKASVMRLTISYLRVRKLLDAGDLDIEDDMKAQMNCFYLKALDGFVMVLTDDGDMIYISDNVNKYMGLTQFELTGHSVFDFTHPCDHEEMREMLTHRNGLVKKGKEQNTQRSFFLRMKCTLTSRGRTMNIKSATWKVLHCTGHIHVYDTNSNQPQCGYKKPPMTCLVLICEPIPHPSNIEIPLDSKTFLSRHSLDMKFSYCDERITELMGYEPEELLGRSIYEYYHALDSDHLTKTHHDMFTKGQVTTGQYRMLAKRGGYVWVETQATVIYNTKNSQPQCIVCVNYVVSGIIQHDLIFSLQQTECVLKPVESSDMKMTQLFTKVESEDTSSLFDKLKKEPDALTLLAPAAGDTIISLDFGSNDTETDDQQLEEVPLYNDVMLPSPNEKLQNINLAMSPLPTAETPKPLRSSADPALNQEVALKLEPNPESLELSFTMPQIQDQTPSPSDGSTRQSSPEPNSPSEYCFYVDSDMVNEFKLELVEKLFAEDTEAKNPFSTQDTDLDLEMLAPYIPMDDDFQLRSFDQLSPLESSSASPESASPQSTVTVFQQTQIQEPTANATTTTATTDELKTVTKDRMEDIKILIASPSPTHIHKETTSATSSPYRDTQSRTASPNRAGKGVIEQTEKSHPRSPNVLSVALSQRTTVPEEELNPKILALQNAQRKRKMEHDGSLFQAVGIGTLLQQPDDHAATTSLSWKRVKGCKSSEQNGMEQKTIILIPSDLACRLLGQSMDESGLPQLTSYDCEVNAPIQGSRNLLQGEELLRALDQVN

OCCC(F)(F)C(F)(F)C(F)(F)C(F)(F)C(F)(F)C(F)(F)F
inactive: [1] | [2] | [3] | [4] | [5] | [6] | [7] | [8] | [9] | [10] | [11] | [12] | [13] | [14] | [15] | [16] | [17] | [18] | [19] | [20]
active: [2] 187 µM | [3] 133 µM | [4] 100 µM | [5] 100 µM | [9] 100 µM | [10] 147 µM | [12] 176 µM | [18] 100 µM

O=C1OC2(c3ccccc31)c1cc(Br)c(O)c(Br)c1Oc1c2cc(Br)c(O)c1Br
inactive: [1] | [2] | [3] | [4] | [5] | [7] | [8] | [9] | [10] | [11] | [12] | [14] | [16] | [17] | [18] | [19] | [20]
active: [10] 76.3 µM | [11] 52.2 µM | [13] 25.8 µM and 5.86 µM | [15] 74.9 µM and 46.2 µM
